Source: PubChem BioAssay
This excerpt belongs to a sample that is enriched for hits.
Shiga inhibitor: blocks Shiga toxin action in Vero cells. Vero cells, Shiga toxin protein synthesis inhibition reporter. inhibition, % at 38.7 µM. 9.2% of 290,000 active. AID 2315; in the data active means inhibition mostly above about 28%, no sharp cut-off; inactive means mostly below about 43%; further: 0% is about no effect
Sm TGR inh: S. mansoni TGR enzyme inhibition; purified TGR, DTNB reduction, TNB absorbance 405 nm; Potency, µM (titrated, usually from 114 µM), without a hit: at the top dose activity change, negative = inhibition, most hits filed as inhibitors; 3% of 360,000 active; further: potency means the concentration at half of the fitted maximal effect; on the % scale 0 is the no-effect control and ±100 the full control effect; nearly all actives have a fitted effect of over 60% in size
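Kinetic colorimetric format: TGR-catalysed, NADPH-driven DTNB reduction monitored via TNB absorbance. Enzyme dispensed at 20 nM; compound exposure 15 min at room temperature before reaction start.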
FBPA Giardia inh: Giardia lamblia aldolase inhibition; purified Giardia FBPA; Potency, µM (highest dose often 59.6 µM), without a hit: top-dose activity, negative = inhibition, usual class: inhibitors; 0.71% of 290,000 active; further: potency means the concentration at half of the fitted maximal effect; on the % scale 0 is the no-effect control and ±100 the full control effect; nearly all actives have a fitted effect of over 55% in size
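Giardia FBPA (40 nM reagent) was preincubated 10 min at RT with compound (up to 57.5 uM final), then substrate plus GAPDH/TPI/NAD/arsenate coupling system with diaphorase/resazurin was added; resorufin fluorescence (525/598 nm) was read after 20 min.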
LmPK inh: inhibitors of Leishmania mexicana pyruvate kinase | Q27686 | purified LmPK, Kinase-Glo ATP luminescence, 1 h | Potency, µM (doses to about 57.5 µM), inactives show at the highest dose activity change, negative = inhibition, usual class: inhibitors | 0.37% of 290,000 active; further: potency means the concentration at half of the fitted maximal effect; on the % scale 0 is the no-effect control and ±100 the full control effect
Target sequence (Q27686 whole entry, looked up): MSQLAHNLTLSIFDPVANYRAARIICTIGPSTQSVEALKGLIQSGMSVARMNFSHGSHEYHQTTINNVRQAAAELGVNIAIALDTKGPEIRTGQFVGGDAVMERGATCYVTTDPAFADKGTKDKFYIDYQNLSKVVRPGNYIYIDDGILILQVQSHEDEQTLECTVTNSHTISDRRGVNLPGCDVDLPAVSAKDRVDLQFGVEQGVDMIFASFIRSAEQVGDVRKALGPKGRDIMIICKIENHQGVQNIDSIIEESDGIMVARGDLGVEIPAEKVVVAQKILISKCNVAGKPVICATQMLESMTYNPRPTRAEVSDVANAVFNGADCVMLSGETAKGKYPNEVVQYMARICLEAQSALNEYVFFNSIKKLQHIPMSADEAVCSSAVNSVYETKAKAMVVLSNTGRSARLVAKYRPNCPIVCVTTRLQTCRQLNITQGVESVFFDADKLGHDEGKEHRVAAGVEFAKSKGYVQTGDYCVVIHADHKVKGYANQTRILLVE
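Kinase-Glo luminescence read after 1 h RT reaction of 0.1 nM LmPK with 0.5 mM PEP and 0.1 mM ADP. Activity scaled between uninhibited and enzyme-free controls.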
CHX counter: counter-screen hit for Shiga toxin inhibitors, cycloheximide; cell reporter, cycloheximide protein synthesis inhibition counterscreen; max response, %; 12% of 300,000 active; AID 2314; in the data active means max response mostly above about 13%, no sharp cut-off; inactive means mostly below about 14%; further: read at 38.3 µM for the half of the compounds with a filed dose; 0% is about no effect
Tb PYK inh: blocks Trypanosoma brucei pyruvate kinase. Q57TT1. TbPYK enzyme, Kinase-Glo Plus ATP luminescence, 45 min. Potency, µM (titrated, usually from 76.8 µM), for inactives: at the highest dose activity, negative = inhibition, usual class: inhibitors. 0.12% of 410,000 active; further: potency means the concentration at half of the fitted maximal effect; on the % scale 0 is the no-effect control and ±100 the full control effect; nearly all actives have a fitted effect of over 50% in size
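TbPYK + substrate in 50 mM TEA pH 7.2, 100 mM KCl, 10 mM MgCl2, 0.05% BSA, 0.01% Tween-20; cpd pinned; ADP 130 uM final; 45 min RT; Kinase-Glo Plus 10 min; luminescence endpoint.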
An asterisk follows results filed as active; i = inactive; ? = inconclusive; · = no result given; [ ] = dose if it differs, or a comment. Unless noted, the call rests on the fitted dose curve; in most records, active means well fitted curve in the direction sought with a large enough effect; inconclusive means small, poorly fitted or top-dose-only effect, or another doubt; inactive means no such curve, though single readings can be large; an effect the other way counts as inactive or inconclusive.

SMILES	Shiga inhibitor	Sm TGR inh	FBPA Giardia inh	LmPK inh	CHX counter	Tb PYK inh
CC(=O)n1cc(/C=N/NC(=O)c2cccc(O)c2)c2ccccc21	59.3*	-0.4%	7.1%	-3.5%	36.0*	1.1%
N/C(=N\OC(=O)CSc1ccccc1)c1ccncc1	78.6*	9.0%	·	0.8%	47.0*	-0.6%
NS(=O)(=O)c1ccc(CCNC(=O)c2cccc([N+](=O)[O-])c2)cc1	-6.1	·	4.5%	6.0%	13.2	1.9%
NC(=O)C1CC(=O)N(c2ccc(OCc3ccc(Cl)c(Cl)c3)cc2)C1 (stereo not drawn)	·	·	·	·	·	-13.3%
COc1ccccc1C(CC(=O)Nc1nccs1)c1ccco1 (stereo not drawn)	-2.8	50.1µM*	-1.3%	4.0%	1.3	-8.3%
O=C(COc1ccc(/C=N/NS(=O)(=O)c2ccccc2)cc1)Nc1ccccc1	60.2	-20.4%	-2.4%	3.0%	21.0*	0.6%
COc1ccc(N(CN2C(=O)c3ccccc3C2=O)C(=O)COc2ccc(Cl)cc2Cl)cc1	-2.5	-1.0%	2.5%	3.2%	-0.3	4.4%
Cc1cccc(-c2cc(C(=O)NCc3ccccn3)c3ccccc3n2)c1	25.2	-1.2%	4.9%	-3.9%	14.8	-5.2%
O=C(c1cccs1)N1CCc2ccccc2C1	1.3	5.7%	?	0.1%	-1.9	-0.8%
Cc1nnc2ccc(-c3ccc(NC(=O)c4ccco4)cc3)nn12	70.8	31.6µM*	-4.5%	10.7%	14.2*	3.7%
NCCC[C@@H](CC(=O)N[C@@H]1CCCC[C@H]1C(=O)N[C@H](CC(=O)N[C@@H](CCC(=O)O)CC(=O)O)Cc1ccccc1)NC(=O)C[C@H](CO)NC(=O)[C@@H]1CNCC[C@H]1N	·	·	-19.4%	·	·	·
COc1cc2c(cc1NC(=O)COC(=O)CNS(=O)(=O)c1ccc(C)cc1)oc1ccccc12	82.5	-12.8%	-6.7%	-2.3%	23.9*	6.8%
O=C1CC(c2nc3ccccc3n2CCCCOc2ccccc2)CN1c1ccccc1Cl (stereo not drawn)	·	-2.2%	·	·	·	1.2%
N#Cc1cccc(CS(=O)(=O)c2nc3ccccc3s2)c1	·	·	-9.2%	·	·	·
Cc1ccc(S(=O)(=O)N2CCCC2C(=O)OCc2ccccc2)cc1 (stereo not drawn)	-1.6	6.4%	1.0%	1.3%	-2.9	-8.7%
O=c1cc(-c2ccc(F)cc2F)[nH]c2ccc(F)cc12	i	·	3.9%[89.2 µM]	·	21.1	·
Nc1nc2ccc(Cc3ccncc3)cc2s1	77.5*	5.2%	13.8%	-4.4%	20.4*	-31.4%
COc1ccc(OC)c(NC(=O)Cn2c(=O)cc(C)c3c(C)nn(-c4cccc(Cl)c4C)c32)c1	·	-8.6%	·	·	·	5.3%
ONCc1ccccc1	1.5	·	?	·	4.2	·
Cc1ccc(NC(=O)Cc2ccc3c(c2)CCCC3)cc1C	-13.5	-12.5%	11.1%	3.5%	23.4*	-4.0%
COc1ccc(S(=O)(=O)n2nc(OC(C)=O)cc2N(C(C)=O)C(C)=O)cc1	-12.5	22.4µM*	12.9%	-0.8%	-2.6	-4.1%
CC(=O)c1cccc(OC(=O)c2ccccc2)c1	·	·	·	·	·	0.3%
COC(=O)Nc1c(-c2ccccc2)nc2ccc(Cl)cn12	-3.5	0.0%	-6.6%	-0.3%	-2.5	-16.4%
Cc1ccccc1CNC(=O)C(=O)NCC(c1cccs1)S(=O)(=O)c1ccc(Cl)cc1 (stereo not drawn)	·	?	·	·	·	6.5%
O=C(Nc1cccc(NC(=O)c2ccc(Br)o2)c1)c1ccccc1	21.4	-22.1%	8.0%	0.0%	6.6	0.3%
SMILES	Shiga inhibitor	Sm TGR inh	FBPA Giardia inh	LmPK inh	CHX counter	Tb PYK inh
CCOC(=O)c1ccc(NC(=S)NN2CCOCC2)cc1	39.2*	?	-22.2%	-1.5%	32.2*	-10.0%
CCOC(=O)C1CCN(c2ncnc3c2oc2ccccc23)CC1	-9.3	-0.5%	-2.7%	-0.1%	-0.9	-2.7%
O=C(Cc1cccs1)Nc1ccccc1	30.4	6.1%	-5.1%	0.5%	3.6	0.1%
Cn1/c(=N\NC(=O)c2ccccc2Cl)sc2ccccc21	75.3*	-1.9%	-11.1%	-0.4%	30.8*	1.9%
Cc1ccc(N/C=C/C(=O)c2cccs2)cc1C	31.9	-11.2%	-8.7%	?	31.2*	-15.0%
COc1ccc(C2=NN(C(=O)CCC(=O)O)C(c3ccc(OC)c(OC)c3)C2)cc1 (stereo not drawn)	15.5	22.4µM*	11.8%	2.0%	-1.0	4.4%
CC(=O)c1sc(NC(=O)c2ccccc2C)nc1C	51.4	11.6%	3.9%	-15.3%	47.1*	-8.2%
Cc1c(C(=O)N2CCC(C(=O)Nc3ccc(F)cc3)CC2)sc2nc[nH]c(=O)c12	·	5.1%	·	·	·	-0.9%
c1ccc(Nc2nnc(SCc3cccc4ccccc34)s2)cc1	2.6	0.0%	0.3%	1.4%	-1.2	2.7%
COc1cc(CN(CC2CCCO2)C(=O)c2ccc(F)cc2)cc(OC)c1OC (stereo not drawn)	·	1.3%	·	·	·	-2.4%
Cc1cc(C)c(C#N)c(SCc2cn3ccccc3n2)n1	33.3	2.9%	-22.7%	1.0%	15.0*	-0.7%
O=C(CSc1nc2cc(Cl)ccc2s1)c1ccco1	55.8	0.0%	?	4.0%	20.1*	-8.5%
Cc1ccc(NC(=O)CCc2nnc3n(CC(C)C)c(=O)c4ccccc4n23)cc1C	·	4.6%	·	·	·	6.4%
c1cncc(-c2nc3cc(Cc4ccc5oc(-c6cccnc6)nc5c4)ccc3o2)c1	17.1	2.4%	-1.1%	-2.2%	13.8	·
Cc1ccc(NC(=O)CC2OC(=O)c3ccccc32)cc1S(=O)(=O)N1CCCCCC1 (stereo not drawn)	·	25.1µM*	·	·	·	-8.7%
O=C(Nc1nc2cc3c(cc2s1)OCCO3)c1ccco1	-13.8	-34.8%	·	-26.8%	-8.3	-17.6%
O=C(CSc1nncn1-c1ccccc1)N1CCCC1	19.5	2.4%	0.1%	2.0%	-1.8	2.5%
Cc1cccc(/C=N/NC(=O)c2ccc(Br)cc2)c1	69.5*	-2.0%	1.2%	-5.0%	34.5*	-14.8%
CSCCC(NC(=O)c1cc(S(=O)(=O)N2CCOCC2)ccc1C)c1nc2ccccc2[nH]1 (stereo not drawn)	·	·	·	·	·	-0.5%
Cc1onc(-c2ccccc2)c1-c1csc(N/N=C/c2ccccc2)n1	17.9	-5.5%	-9.5%	0.8%	1.7	-3.5%
CCOC(=O)CSc1nc(-c2ccc(F)cc2)cc(C(F)(F)F)c1C#N	·	1.9%	·	·	·	0.3%
O=C(Nc1ccccn1)c1ccc(S(=O)(=O)c2ccc(Cl)cc2)cc1	-4.6	-4.7%[57.1 µM]	-2.8%	0.8%	-2.2	3.1%
CC(=O)c1ccc(N=c2scc(C)n2C(C)C)cc1	56.7	-2.3%	-1.0%	8.5%	40.1*	-1.8%
Cc1ccc(-c2nc3ccccc3[nH]2)s1	63.9*	-32.6%	?	15.8µM*	52.5*	?
COc1ccc2c(c1)oc(=O)c1ccccc12	71.0*	-0.8%	5.1%	4.1%	33.4*	0.8%
Cc1ccc(C)c(-n2c(-c3csc(C)c3C)n[nH]c2=S)c1	-3.8	9.2%	10.6%	7.08µM*	-5.3	?
CC(NC(=O)Nc1ccc([N+](=O)[O-])cc1)C(c1ccccc1)N1CCOCC1 (stereo not drawn)	2.5	28.2µM*	-16.0%	5.5%	10.7	-3.4%
